From PubChem
PKA-R2B activ = PKA-R2B complex activation; PKA-R2B holoenzyme dissociation, Cy5-IP20 fluorescence polarization; R2B truncated from residue 108, S112A mutant; 0% DMSO only, 100% 113 µM cGMP; hit rate 0.079% among 340,000; P22694+P31323; activation, % at 11.4 µM;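 active means activation above a cutoff set at the mean over all compounds plus 3 SD, cut at about 18% in these data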;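 further: higher means more holoenzyme dissociation and a rise in polarization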
Target sequence (P31323 whole entry, looked up, other chains not shown, the tested form may be a part): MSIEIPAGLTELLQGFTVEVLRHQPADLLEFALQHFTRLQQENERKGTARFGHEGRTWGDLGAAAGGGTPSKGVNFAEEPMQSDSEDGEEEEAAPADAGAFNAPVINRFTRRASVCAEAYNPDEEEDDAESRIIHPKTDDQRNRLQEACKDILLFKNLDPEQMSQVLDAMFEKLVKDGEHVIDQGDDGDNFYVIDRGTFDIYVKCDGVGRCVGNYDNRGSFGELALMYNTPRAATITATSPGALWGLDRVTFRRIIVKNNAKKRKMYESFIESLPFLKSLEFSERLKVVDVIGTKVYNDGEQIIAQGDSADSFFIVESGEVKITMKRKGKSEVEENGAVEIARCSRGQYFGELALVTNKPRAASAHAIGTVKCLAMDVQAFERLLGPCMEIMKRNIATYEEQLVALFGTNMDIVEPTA
CHT allo act = human CHT allosteric activation; hit rate 0.49% among 310,000; CHT-expressing cells, membrane potential dye, choline EC20; hits give high values; LV-AA mutant CHT in HEK293 cells; Q9GZV3; B-score at 10 µM; AID 488977;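 active means initial fluorescence not abnormally high and integrated response B-score, plate-corrected, over 3 SD above library mean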
ANO1 block = blocks the mouse calcium-activated chloride channel TMEM16A | hit rate 1.2% among 310,000 | Q8BHY3 | normalized B-score (activity score, 25-100; higher = stronger inhibition) at 10 µM | HEK293 TMEM16A/YFP iodide influx fluorescence, ionomycin;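 active means ratio plate-corrected score three or more library SD toward inhibition, starting fluorescence score within five deviations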;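 further: score derived from kinetic fluorescence span divided by baseline fluorescence per well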
PKA-R1A act = activators of PKA-R1A complex; P00514+P68181; PKA-R1A dissociation, Cy5-IP20 fluorescence polarization; scaled: DMSO 0%, 113 µM cGMP 100%; activation, % at 11.4 µM; hit rate 0.083% among 340,000;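 active means percent activation above the mean of all tested compounds plus 3 SD, cut at about 19% in these data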;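 further: higher means more PKAc released from R1A so a rise in polarization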
CHT block = inhibits the human high affinity choline transporter. Q9GZV3. CHT-expressing cells, membrane potential dye, choline response; hits give low values. B-score at 10 µM. hit rate 0.86% among 310,000. AID 488975;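 active means B-score over 3 SD under the library average, and starting fluorescence ratio not unusually high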;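 further: choline stimulus applied at its EC90 after an EC20 pre-addition; B-score computed on integrated fluorescence ratio after choline addition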
TMEM16A act = activators or potentiators of mouse TMEM16A chloride channel | Q8BHY3 | HEK293 TMEM16A/YFP-H148Q/I152L, iodide quench fluorescence; hits give low values | B-score at 10 µM | hit rate 0.3% among 340,000 | AID 623877;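 active means fluorescence-ratio B-score plate-corrected deviation score at least 3 library SD below zero, with starting fluorescence score within 5 deviations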;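 further: channel opened by trigger with iodide after compound preincubation; score built on the fluorescence ratio of max minus min over baseline; more negative score means more quench and so TMEM16A activation or potentiation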
CHT inh conf = confirmation of human choline transporter CHT inhibitors | shares compounds with CHT block | CHT-expressing cells, choline membrane potential dye; LV-to-AA substituted CHT, HEK293 cells | CHT activity remaining % of control (hits give low values), % at 10 µM | hit rate 70% among 2,400 | AID 493221;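 active means choline transporter activity left, mean of duplicates at 10 µM, below buffer-only control mean minus 3 SD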;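 further: depolarization triggered by choline at its EC90 following an EC20 pre-addition; 0% = hemicholinium-3 full block and 100% = buffer-only control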
HEK293 CHT ctr = activity in parental HEK293 cells lacking CHT | shares compounds with CHT block | membrane potential dye, choline response; active = decrease or increase beyond buffer ±3SD | membrane potential ratio readout (active if shifted either direction beyond buffer ±3SD; no single direction) at 10 µM | hit rate 4% among 2,400;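 further: parental cells lack the transporter so any hit is non-specific; ratio is peak minus trough fluorescence over baseline after EC90 choline challenge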
An asterisk follows results filed as active. An excerpt weighted towards active compounds, which were near 2.5% of everything screened.

For Cc1ccc(Nc2c3c(nc4ncnn24)CC(C)CC3)cc1 (centres undefined) the results were PKA-R2B activ 9.1, CHT allo act inactive, ANO1 block inactive, PKA-R1A act -4.6, CHT block -5.81*, TMEM16A act inactive, CHT inh conf inactive and HEK293 CHT ctr inactive.
For Cc1nc(-c2ccc(Cl)cc2)sc1C1(C)CC(c2ccc(OC(F)(F)F)cc2)=NO1 (centres undefined) the results were PKA-R2B activ 2.9, CHT allo act inactive, ANO1 block inactive, PKA-R1A act -4.2, CHT block inactive and TMEM16A act inactive.
For CC1CCN(S(=O)(=O)c2nnc(NC(=O)c3cccc(Cl)c3)s2)CC1 the results were PKA-R2B activ 1.5, CHT allo act inactive, ANO1 block inactive, PKA-R1A act -2.3, CHT block -6.56*, TMEM16A act inactive, CHT inh conf inactive and HEK293 CHT ctr inactive.
`COc1ccc(C2=Nn3c(nnc3-c3ccccn3)SC2)cc1OC` gave PKA-R2B activ 0.5, CHT allo act inactive, ANO1 block inactive, PKA-R1A act -4.1, CHT block inactive and TMEM16A act inactive.
For CCCCN(CCCC)S(=O)(=O)c1ccc(NC(=O)c2ccc([N+](=O)[O-])cc2Cl)cc1 the results were PKA-R2B activ -13.3, CHT allo act inactive, ANO1 block inactive, PKA-R1A act -1.7, CHT block -6.23*, TMEM16A act inactive, CHT inh conf 70.4%* and HEK293 CHT ctr inactive.
`C=CCNc1nc2ccccc2nc1NS(=O)(=O)c1ccc(Br)cc1` gave PKA-R2B activ -1.2, CHT allo act inactive, ANO1 block 25*, PKA-R1A act 6.9, CHT block -5.11*, CHT inh conf 68.9%* and HEK293 CHT ctr inactive.
`COc1cc(C(=O)Nc2cccc(S(=O)(=O)N3CCCC3)c2)cc(OC)c1C` gave PKA-R2B activ -2.8, CHT allo act inactive, ANO1 block inactive, PKA-R1A act -2.6, CHT block inactive and TMEM16A act inactive.
For COC(=O)c1sc(NC(=O)c2ccc([N+](=O)[O-])o2)c(C#N)c1C the results were PKA-R2B activ 2.9, CHT allo act inactive, ANO1 block inactive, PKA-R1A act -8.3, CHT block -7.96*, TMEM16A act inactive, CHT inh conf 62.2%* and HEK293 CHT ctr 2.52*.
O=S(=O)(c1ccccc1)N1CCN(C(=S)Nc2ccccc2Cl)CC1 was read as PKA-R2B activ 4.9, CHT allo act inactive, ANO1 block inactive, PKA-R1A act -4.7, CHT block inactive and TMEM16A act inactive.
CC(C)(C)C1=Nn2c(nnc2-c2ccccc2F)SC1 was read as PKA-R2B activ -5.2, CHT allo act inactive, ANO1 block inactive, PKA-R1A act -7.2, CHT block inactive and TMEM16A act inactive.
`CCCCCn1c(CCNC(=O)CCC)nc2ccccc21` gave PKA-R2B activ -5.0, CHT allo act inactive, ANO1 block inactive, PKA-R1A act 4.9, CHT block -6.16*, TMEM16A act inactive, CHT inh conf 60.0%* and HEK293 CHT ctr inactive.
COc1ccccc1NS(=O)(=O)c1cc(C(=O)NCC(c2ccco2)N2CCCCC2)ccc1C (centres undefined) was read as PKA-R2B activ -5.3, CHT allo act inactive, ANO1 block inactive, PKA-R1A act -20.9, CHT block -11.5*, TMEM16A act inactive, CHT inh conf 10.9%* and HEK293 CHT ctr inactive.
Screening CCn1cc(C(=O)NCCCN2CCN(C)CC2)c(=O)c2cc(S(=O)(=O)N3CCc4ccccc4C3)ccc21 returned PKA-R2B activ 0.2, CHT allo act inactive, ANO1 block inactive, PKA-R1A act -5.9, CHT block -9.07*, TMEM16A act inactive, CHT inh conf inactive and HEK293 CHT ctr inactive.
`Cc1occc1C(=O)NNC(=S)NC(=O)COc1ccc(Cl)cc1Cl` gave PKA-R2B activ -13.6, CHT allo act inactive, ANO1 block 100*, PKA-R1A act 9.9, CHT block -9.38*, TMEM16A act -5.02*, CHT inh conf 57.7%* and HEK293 CHT ctr inactive.
`O=C1ON=C(c2ccccc2)/C1=C/c1ccc(O)c(O)c1` gave PKA-R2B activ -12.8, CHT allo act inactive, ANO1 block inactive, PKA-R1A act 2.7, CHT block -6.83*, TMEM16A act inactive, CHT inh conf 32.6%* and HEK293 CHT ctr inactive.
Screening CC1CCCCC12NC(=O)N(CC(=O)OCc1ccccc1F)C2=O (centres undefined) returned PKA-R2B activ 0.7, PKA-R1A act -6.2 and TMEM16A act inactive.
Screening O=C(O)c1ccc2c(c1)C(=O)N(c1ccc([N+](=O)[O-])cn1)C2=O returned PKA-R2B activ -4.7, CHT allo act inactive, ANO1 block inactive, PKA-R1A act 9.1, CHT block inactive and TMEM16A act inactive.
Screening Brc1cccc(OCCCNC2CCCC2)c1 returned PKA-R2B activ 6.8, CHT allo act inactive, ANO1 block inactive, PKA-R1A act 1.1, CHT block inactive and TMEM16A act inactive.
Screening COc1cc(/C=C2\SC(=S)N(NC(=O)c3cccnc3)C2=O)ccc1O returned PKA-R2B activ 0.8, CHT allo act inactive, ANO1 block inactive, PKA-R1A act 4.3, CHT block inactive and TMEM16A act inactive.
`O=C(C1CC(=O)N(C2CCCC2)C1)N1CCC(Cc2ccccc2)CC1` (centres undefined) gave PKA-R2B activ -1.6, CHT allo act inactive, ANO1 block inactive, PKA-R1A act -12.6, CHT block -5.77*, TMEM16A act inactive, CHT inh conf 55.3%* and HEK293 CHT ctr inactive.
For NC(N)=Nc1nc(C2COc3ccccc3O2)cs1 (centres undefined) the results were PKA-R2B activ 10.4, CHT allo act inactive, ANO1 block inactive, PKA-R1A act 0.4, CHT block -8.76*, TMEM16A act inactive, CHT inh conf 46.4%* and HEK293 CHT ctr inactive.
For CC1CCC(NC(=O)Cn2c(=O)oc3ccccc32)CC1 (centres undefined) the results were PKA-R2B activ 4.3, CHT allo act inactive, ANO1 block inactive, PKA-R1A act 11.4, CHT block inactive and TMEM16A act inactive.
`O=C1C[C@@H]2c3c(cccc3CN1Cc1ccc(F)cc1)C[C@@H](O)[C@H]2O` gave PKA-R2B activ -3.0, PKA-R1A act 2.3 and TMEM16A act inactive.
Screening NC1=NC2(CCCCCC2)n2c(nc3ccccc32)N1 returned PKA-R2B activ -5.4, CHT allo act inactive, ANO1 block inactive, PKA-R1A act -10.3, CHT block -5.48*, TMEM16A act inactive, CHT inh conf 15.3%* and HEK293 CHT ctr inactive.
